KDM4E inh = qHTS Assay for Inhibitors of Human Jumonji Domain Containing 2E (JMJD2E); Lysine-specific demethylase 4E (Homo sapiens), B2RXH2; JMJD2E catalytic domain, FDH-coupled NADH fluorescence (FDH is formaldehyde dehydrogenase); Potency, µM (highest dose often 57.1 µM), usual class: inhibitors; 230,000 tested, 1.6% active; active means well fitted inhibition curve with a large enough effect, not every such curve was filed as active; inconclusive means small, poorly fitted or top-dose-only effect, or another doubt; inactive means no such curve, though single readings can be large or run the other way; further: nearly all actives have a fitted effect of over 50% in size
Target sequence (B2RXH2 1-337 limits assumed): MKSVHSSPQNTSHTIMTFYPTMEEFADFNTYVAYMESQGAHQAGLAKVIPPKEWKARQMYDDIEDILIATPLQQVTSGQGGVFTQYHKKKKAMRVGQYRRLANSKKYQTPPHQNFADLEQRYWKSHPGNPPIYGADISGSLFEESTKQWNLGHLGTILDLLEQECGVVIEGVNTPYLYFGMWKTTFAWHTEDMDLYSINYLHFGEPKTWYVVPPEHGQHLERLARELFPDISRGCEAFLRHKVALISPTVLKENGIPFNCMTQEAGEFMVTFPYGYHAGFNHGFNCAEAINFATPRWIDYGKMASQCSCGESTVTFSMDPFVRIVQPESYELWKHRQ
HPGD block = qHTS Assay for Inhibitors of HPGD (15-Hydroxyprostaglandin Dehydrogenase); 15-hydroxyprostaglandin dehydrogenase [NAD(+)] (Homo sapiens), P15428; purified HPGD, NADH fluorescence kinetic, PGE2 substrate; Potency, µM, hits mostly inhibitors; 150,000 tested, 4.3% active; active means well fitted inhibition curve with a large enough effect, not every such curve was filed as active; inconclusive means small, poorly fitted or top-dose-only effect, or another doubt; inactive means no such curve, though single readings can be large or run the other way
Target sequence (P15428 whole entry, looked up): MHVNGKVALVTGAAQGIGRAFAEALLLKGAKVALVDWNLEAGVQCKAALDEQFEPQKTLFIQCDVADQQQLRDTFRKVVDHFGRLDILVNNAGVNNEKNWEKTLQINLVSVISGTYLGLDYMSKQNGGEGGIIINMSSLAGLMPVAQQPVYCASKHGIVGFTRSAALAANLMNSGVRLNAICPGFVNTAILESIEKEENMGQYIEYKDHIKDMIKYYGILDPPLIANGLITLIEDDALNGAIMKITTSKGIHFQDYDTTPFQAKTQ
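20 nM HPGD preincubated 15 min at room temperature with compound in 50 mM Tris-HCl pH 8, 0.01% Tween 20. Started with 1 mM NAD+ and 30 uM prostaglandin E2; NADH fluorescence (360/450 nm) read 5 times over 30-s intervals, last minus first.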
Tau fibril FP = qHTS for Inhibitors of Tau Fibril Formation, Fluorescence Polarization; K18 P301L tau heparin fibrillization, Alexa594 FP, 6 h; Potency, µM (doses to about 57.7 µM), most hits filed as inhibitors; 280,000 tested, 0.39% active; AID 1468, 2008; further: nearly all actives have a fitted effect of over 55% in size
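Human K18 P301L fragment (15 uM unlabeled plus 0.24 uM Alexa 594-labeled) in 100 mM sodium acetate pH 7 with compound, aggregation induced by 20 uM heparin for 6 hr at 37 C. ThT (30 uM) added for 1 hr, then Alexa 594 FP read.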
Tau fluor cs = Counterscreen qHTS for Inhibitors of Tau Fibril Formation, Fluorescence Polarization; tau K18 P301L Alexa594 fluorescence, heparin fibrillization; Potency, µM (highest dose often 57.7 µM); 280,000 tested, 0.93% active; further: nearly all actives have a fitted effect of over 55% in size
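Human tau K18 P301L (15 uM unlabeled, 0.24 uM Alexa 594-labeled) in 100 mM sodium acetate pH 7 with 20 uM heparin, 6 hr at 37 C. ThT 30 uM added, 1 hr ambient; Alexa 594 FP and total fluorescence read at 555/632 nm.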
Tau ThT inhib = qHTS for Inhibitors of Tau Fibril Formation, Thioflavin T Binding. 270,000 tested, 2.1% active. recombinant tau K18 P301L (four-repeat tau fragment), heparin-induced fibrillization, ThT fluorescence. Potency, µM (top dose mostly 57.4 µM), usual class: inhibitors. AID 1460, 2008. Microtubule-associated protein tau (Homo sapiens), P10636; further: nearly all actives have a fitted effect of over 55% in size
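K18 P301L tau (15 uM + 0.24 uM Alexa 594-tagged), heparin 20 uM, NaOAc pH 7, 6 h 37 C; ThT 30 uM, 1 h RT, ex 450/em 510 nm.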
ALDH1A1 inh = qHTS Assay for Inhibitors of Aldehyde Dehydrogenase 1 (ALDH1A1); 220,000 tested, 7.3% active; Purified ALDH1A1, NADH fluorescence, propionaldehyde substrate; Potency, µM (doses to about 75.3 µM), actives largely listed as inhibitors; active means well fitted inhibition curve with a large enough effect, not every such curve was filed as active; inconclusive means small, poorly fitted or top-dose-only effect, or another doubt; inactive means no such curve, though single readings can be large or run the other way
Numbers stand for hits; – = inactive; ? = inconclusive; · = not tested or not shown; [ ] = another dose, or the depositor's remark. Shown are actives, neighbours in structure and some others; about 9.9% of the full set was active somewhere. Unless noted, the call rests on the fitted dose curve; in most records, active means well fitted curve in the direction sought with a large enough effect; inconclusive means small, poorly fitted or top-dose-only effect, or another doubt; inactive means no such curve, though single readings can be large; an effect the other way counts as inactive or inconclusive.

SMILES	KDM4E inh	HPGD block	Tau fibril FP	Tau fluor cs	Tau ThT inhib	ALDH1A1 inh
Cc1cccc(-c2nnnn2-c2cccc(C)c2)c1	–	·	–	–	–	4.5µM
COc1ccc(Nc2ccc(OC)cc2)cc1	?	·	?	?	10µM	·
CC[C@H]1C(c2ccccc2)=NN(c2ccccc2)[C@@H]1CO	·	?	?	?	–	?
COc1ccc(OCC(=O)NC(=S)N2CCCc3ccccc32)cc1	?	–	–	–	?	8.9µM
CC(=O)Nc1ccc(NC(=O)CN2C(=O)CC(c3ccco3)Sc3ccccc32)cc1 (stereo not given)	·	·	–	–	–	·
Clc1ccc(Nc2ccc(-n3ccnc3)nn2)cc1Cl	–	–	?	13µM[quencher]	–	–
COc1ccccc1OCc1ccc(C(=O)N2CCOCC2)o1	–	–	–	–	–	25.1µM
O=C(O)c1cccc(CN2C(=O)S/C(=C/c3ccccc3[N+](=O)[O-])C2=O)c1	–	·	?	–	?	·
Cc1cc2cc(CNC(=O)c3cc4ccccc4o3)ccc2n1C	?	7.08µM	–	–	?	?
Fc1ccc(Nc2nc(SCc3cccc(Cl)c3)nc3ccccc23)cc1	·	·	8.9µM	?	–	·
C[C@]12O[C@H]1[C@@H](O)C(Br)=C(CO)[C@H]2O	–	–	–	–	–	–
C=CCOC(=O)C(C(C)=O)C(NC(=O)OC)c1ccco1 (stereo not given)	·	·	–[11.6 µM]	–[11.6 µM]	–[11.5 µM]	–[13.5 µM]
O=C(CSCSCC(=O)Nc1ccc2c(c1)OCO2)Nc1ccc2c(c1)OCO2	–	–	–	–	–	?
O=S(=O)(NCCc1cn2ccsc2n1)c1ccc(Cl)cc1	·	·	–	–	–	·
C=CCN1C(=O)C(CC(=O)O)SC1=Nc1ccc(C)cc1 (stereo not given)	–	·	–	–	–	–
CCc1ccc(NC(=O)N2CC(C)Oc3ccc(C)cc32)cc1 (stereo not given)	·	·	–	2.5µM[quencher]	–	·
O=C(O)c1cc2c([nH]c1=O)CCCC2	?	?	–	–	–	?
CC1(C)Oc2ccc3ccc(=O)oc3c2C(N2CCCCC2)C1O (stereo not given)	?	?	–	–	?	?
CCCNC(=O)N1CCN(S(=O)(=O)c2ccc3c(ccn3C)c2)CC1	·	·	–	–	–	·
COc1cc(O)c2c(O)c3c(c4c2c1[C@@]1(C4)C(C)=CCCC1(C)C)[C@H](O)[C@@]1(O)CC(=O)C(C(N)=O)=C(O)[C@]1(O)C3=O	·	–	·	·	·	–[13.5 µM]
O=C(Cn1c(=O)oc2cc(S(=O)(=O)NCc3ccccc3)ccc21)N(CCO)Cc1ccccc1	·	·	–	–	–	·
COc1ccc2cc(C(=O)N/N=C/c3sc4ccccc4c3O)ccc2c1	?	–	–	7.94µM[quencher]	1.26µM	–
CCS(=O)(=O)Nc1ccc(-c2nnc(SCC(=O)c3cccc(OC)c3)o2)cc1	–	?	–	–	–	3.2µM
COC(=O)c1cc2oc(C)cc2n1CC(=O)Nc1ccc(C)cc1C	·	·	–	–	–	·
Cc1ccc(C)c(Cn2nnc3c(=O)[nH]c(C4CCCN(C(=O)C5CCC5)C4)nc32)c1 (stereo not given)	–	4.5µM	–	–	?	?
SMILES	KDM4E inh	HPGD block	Tau fibril FP	Tau fluor cs	Tau ThT inhib	ALDH1A1 inh
Cc1cc(C)cc(OC(=O)CS(=O)c2ccc(C(F)(F)F)cc2[N+](=O)[O-])c1 (stereo not given)	–	–	?	?	13µM	–
Cc1cc(C)cc(N=Cc2[nH]c3ccc(Br)c(Cl)c3c2O)c1	–	?	–	?	?	7.94µM
O=C(c1ccccc1)c1cccs1	–	·	–	–	–	–
Oc1ccc2ccccc2c1C=Nc1ccc(Cl)cn1	?	·	–	–	–	?
CC1CCN(S(=O)(=O)c2ccc(NC(=O)Cn3nnc(-c4ccccc4F)n3)cc2)CC1	–	–	7.94µM	?	–	?
Cc1nnc(SCC(=O)Nc2sc3c(c2C#N)CCCCC3)n1N	–	–	–	–	–	22.4µM
CCOC(=O)/C(C#N)=C/c1ccc(OC(=O)c2ccccn2)cc1	?	–	–	–	?	8.9µM
O=C(NC1CC(=O)N(c2ccc(Cl)cc2)C1)c1ccc2c(c1)OCO2 (stereo not given)	·	·	–	–	–	·
Cc1cc(C)nc(NC(=O)CSc2nnnn2-c2ccccc2)n1	–	–	–	–	–	7.1µM
Cc1ccc(-c2csc3ncnc(Sc4nnc(CN5CCCCCC5=O)o4)c23)cc1	–	–	?	–	?	7.9µM
COC(=O)c1sccc1NC(=O)COc1ccccc1Cl	–	–	–	–	–	–
O=P(c1ccccc1)(c1ccccc1)N(c1ccccc1)c1ccccc1	–	–	–	–	–	–
O=C(NCCCl)C1Cc2c(ccc3ccccc23)O1 (stereo not given)	?	·	–	–	–	?
Cc1[nH]c(=O)[nH]c(=O)c1S(=O)(=O)Nc1ccc(Oc2ccccc2)cc1	–	–	–	–	–	–
COc1ccc(CNC(=S)Nc2cc(OC)ccc2OC)cc1	–	–	–	–	–	?
CCCOC(=O)c1ccc(Oc2c(-c3ccc(O)cc3O)n[nH]c2C)cc1	–	·	–	–	–	–
CCC(c1nnnn1Cc1ccco1)N(CCc1ccccc1)Cc1cc2cc(C)ccc2[nH]c1=O (stereo not given)	?	·	–	–	?	25µM
CN(C(=O)COC(=O)c1ccccc1C(=O)N1CCN(c2ccccc2)CC1)c1ccccc1	–	·	–	–	–	–
O=C(Nc1cccnc1)c1cn(-c2ccccc2)nc1-c1cccs1	–	–	28µM	18µM[quencher]	–	–
Cc1ccc(Cn2c(SCC(=O)C(C)(C)C)nc3ccsc3c2=O)cc1	·	·	–	–	–	·
CC1=C(C(=O)c2ccccc2)C(c2ccc(N3CCOCC3)cc2)NC(=O)N1 (stereo not given)	–	·	–	–	25µM	?
CCCn1c(-c2ccc(F)cc2)nc2c(NC3CC4CCC(C3)N4C)nc(C)nc21 (stereo not given)	?	?	–	–	–	?
O=C(Nc1ccccc1)N1CC=C(c2ccccc2)CC1	–	–	–	–	–	?
CCN(c1ccccc1)S(=O)(=O)c1nnc(NC(=O)c2ccccc2OC)s1	·	·	–	–	3.16µM	·
